The record followed here is PubChem BioAssay (Tox21).

Inconclusive results are not listed. Active and inactive are the calls of the source. Unless noted, the call rests on the fitted dose curve.
Further: nearly all actives have a fitted effect of over 30% in size.
On the % scale 0 is the no-effect control and ±100 the full control effect.

Chain of Progesterone receptor (Homo sapiens) (P06401 whole entry, looked up): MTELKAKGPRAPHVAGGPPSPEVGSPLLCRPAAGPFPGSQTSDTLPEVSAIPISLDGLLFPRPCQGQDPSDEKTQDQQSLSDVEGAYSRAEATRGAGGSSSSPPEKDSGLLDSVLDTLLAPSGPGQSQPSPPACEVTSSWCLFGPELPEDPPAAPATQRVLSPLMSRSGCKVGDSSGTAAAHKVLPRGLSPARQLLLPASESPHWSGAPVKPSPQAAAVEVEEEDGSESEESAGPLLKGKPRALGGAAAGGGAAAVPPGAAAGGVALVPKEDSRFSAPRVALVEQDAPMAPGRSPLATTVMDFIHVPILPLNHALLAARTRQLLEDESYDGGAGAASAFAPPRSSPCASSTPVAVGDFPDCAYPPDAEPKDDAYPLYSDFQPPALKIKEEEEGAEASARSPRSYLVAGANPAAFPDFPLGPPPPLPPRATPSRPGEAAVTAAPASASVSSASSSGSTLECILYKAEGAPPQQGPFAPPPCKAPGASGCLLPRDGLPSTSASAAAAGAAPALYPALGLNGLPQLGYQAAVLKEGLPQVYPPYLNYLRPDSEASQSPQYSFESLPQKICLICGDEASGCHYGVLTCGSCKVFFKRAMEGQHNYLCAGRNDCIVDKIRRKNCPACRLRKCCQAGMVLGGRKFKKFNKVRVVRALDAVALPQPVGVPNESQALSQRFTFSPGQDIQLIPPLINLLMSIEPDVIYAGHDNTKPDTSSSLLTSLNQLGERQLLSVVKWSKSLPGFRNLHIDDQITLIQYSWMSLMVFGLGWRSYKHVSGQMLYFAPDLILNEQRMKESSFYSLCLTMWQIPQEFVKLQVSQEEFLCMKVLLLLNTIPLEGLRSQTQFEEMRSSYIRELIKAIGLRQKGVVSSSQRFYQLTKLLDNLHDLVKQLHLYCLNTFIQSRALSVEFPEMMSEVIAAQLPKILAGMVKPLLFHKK

System in one assay: not listed separately
The assay is described as follows: qHTS assay to identify small molecule agonists of the estrogen receptor alpha (ER-alpha) signaling pathway in the presence of an antagonist - cell viability counter screen (AID 1259386; active means well fitted cell-killing curve with a large enough effect in the repeat runs;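 further: cells exposed to compounds for 22 h at 37 °C before the viability read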; further: potency means the concentration at half of the fitted maximal effect). The conditions noted are these: VM7Luc4E2 viability, CellTiter-Fluor fluorescence, 22 h; series mostly up to 92.4 µM; activity change, negative = cytotoxicity: at the top concentration. The method in brief: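 Fluorescent CellTiter-Fluor viability signal from VM7Luc4E2 cells, with the reagent added during the final hour of a 22hr compound exposure at 37C in the presence of 10.0nM ICI-182,780.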
Regarding `O=C(N[C@@H](Cc1ccccc1)[C@@H](O)C(=O)N1C[C@@H](O)[C@@H](O)C1)c1cc2cc(Cl)ccc2[nH]1`, the “activity change, negative = cytotoxicity” value was -0.367% (inactive). On to `CCC(CC)C(=O)O`, for which the “activity change, negative = cytotoxicity” value was 3.63% (inactive). The same measure, in the same setting: then `CC[C@H](NC(C)C)[C@H](O)c1ccc(O)c2[nH]c(=O)ccc12`, with -0.408% [at 42.5 µM] (inactive). Same read-out and setting: then `CCCCCCC/C=C/C=O`, with -0.275% (inactive); and `OCCCO`, with 2.26% (inactive); and `CC/C=C/CCO`, with -3.4% (inactive). The same measure, in the same setting: then `COc1cccc([C@H](O)C2CCN(CCc3ccc(F)cc3)CC2)c1OC`, with -9.72% (inactive). Regarding `N#Cc1ccc(CC(=O)c2cccc(C(F)(F)F)c2)cc1`, the “activity change, negative = cytotoxicity” value was 2.87% (inactive).

Regarding `C[C@]12CCC(=O)C=C1[C@@H]1C[C@@H]1[C@H]1[C@@H]3[C@@H]4C[C@@H]4[C@@]4(CCC(=O)O4)[C@@]3(C)CC[C@@H]12`, the “activity change, negative = cytotoxicity” value is -0.212% [at 42.5 µM] (inactive).

As to `COc1ccc(C(=O)Nc2ccccc2)cc1[N+](=O)[O-]`, the “activity change, negative = cytotoxicity” value is -5.29% (inactive).

On to `O=C(Cl)c1cc(Cl)cc(Cl)c1`, for which the “activity change, negative = cytotoxicity” value is 7.93% (inactive). On the same count and under the same terms, then `O=C(Nc1ccc2c(c1)Cc1ccccc1-2)C(F)(F)F`, with -3.39% (inactive).

`O=c1[nH]nc(-c2ccc([N+](=O)[O-])o2)o1`: the Potency is 54.5 µM (active).

`COc1ccnc2c1CCCCC2S(=O)c1nc2ccccc2[nH]1` (configuration not stated): the “activity change, negative = cytotoxicity” value was -8.66% [at 42.5 µM] (inactive). Still for that read-out and setting: the same measure for `CCOCCn1c(N2CCCN(C)CC2)nc2ccccc21`: -7.02% [at 42.5 µM] (inactive). The same measure, in the same setting: then `OCCOc1cccc(OCCO)c1`, with 8.39% (inactive); and `C(/C=C/C=C/Nc1ccccc1)=Nc1ccccc1`, with -0.733% (inactive).

The target of the next assay is Progesterone receptor (Homo sapiens) (UniProt P06401). The assay is described as follows: qHTS assay to identify small molecule agonists of the progesterone receptor (PR) signaling pathway (AID 1346784). The following applies: PR-UAS-bla HEK293T, beta-lactamase FRET ratio, 16 h; series mostly up to 92.4 µM; activation: at the top concentration. The method in brief:
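Seed PR-UAS-bla HEK 293T cells (2% charcoal-stripped FBS), incubate 6 hr at 37C; add compounds in DMSO, 16 hr at 37C; add LiveBLAzer B/G substrate, 2 hr RT; read fluorescence intensity.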
With `Oc1ccc(CCNCCCCCCNCCc2ccccc2)cc1O`, the “activation” value is -4.16% [at 42.5 µM] (inactive). Consider `C=C[Si](OCC)(OCC)OCC`, for which the “activation” value was 2.18% (inactive). Still for that read-out and setting: then `Cc1cc(C)n(CO)n1`, with -1.13% (inactive). `O=c1c2ccccc2oc2ccccc12`: the “activation” value was 0.669% (inactive). `CCCCCCCCCCCCCCCCCCCl`: the activation is -0.486% [at 8.39 µM] (inactive). Same read-out and setting: the same measure for `CC(=O)Nc1cccc(N)c1`: 3.18% (inactive); for `Cc1ccc(NC=O)c(C)c1`: 0.414% (inactive). The same measure, in the same setting: the same measure for `Clc1nc2ccccc2nc1Cl`: 1.61% (inactive).

Consider `CCCc1nc(C)c2c(=O)[nH]c(-c3cc(S(=O)(=O)N4CCN(CC)CC4)ccc3OCC)nn12`, for which the “activation” value was -2.62% [at 42.5 µM] (inactive). For the compound `CCCCCCCCCC(C)C=O` (configuration not stated), the “activation” value is 0.187% (inactive). The same measure, in the same setting: then `CC(C)(Cc1c[nH]c2ccccc12)NCC(O)COc1ccccc1C#N` (configuration not stated), with -6.83% [at 42.5 µM] (inactive); and `Cc1nc2sccn2c(=O)c1CCN1CCC(=C(c2ccc(F)cc2)c2ccc(F)cc2)CC1`, with -3.9% [at 42.5 µM] (inactive). The same measure, in the same setting: then `CC(Cc1ccccc1)(NC(=O)CN)c1ccccc1` (configuration not stated), with -2.23% [at 42.5 µM] (inactive); and `O=C(c1ccco1)N1CCNCC1`, with -0.756% [at 42.5 µM] (inactive); and `CC(COc1ccccc1)NC(C)C(O)c1ccc(O)cc1` (configuration not stated), with -4.2% [at 42.5 µM] (inactive). Same read-out and setting: the same measure for `CCc1cnc(C(=O)O)c(C(=O)O)c1`: -1.28% (inactive); for `CCOc1ccccc1O`: 2.69% (inactive); for `O=S(=O)(O)c1cc(Cl)c(Cl)cc1Cl`: -2.55% (inactive).

As to `O=C(N[C@@H](Cc1ccccc1)[C@@H](O)C(=O)N1C[C@@H](O)[C@@H](O)C1)c1cc2cc(Cl)ccc2[nH]1`, the “activation” value was -5.49% (inactive). Still for that read-out and setting: the same measure for `CCC(CC)C(=O)O`: -1.26% (inactive); for `CC[C@H](NC(C)C)[C@H](O)c1ccc(O)c2[nH]c(=O)ccc12`: -1.51% [at 42.5 µM] (inactive). Turning to `CCCCCCC/C=C/C=O`, the “activation” value was 0.212% (inactive). With `OCCCO`, the “activation” value is -0.818% (inactive). As for `CC/C=C/CCO`, the “activation” value is -2.65% (inactive). For `COc1cccc([C@H](O)C2CCN(CCc3ccc(F)cc3)CC2)c1OC`, the “activation” value is -4.01% (inactive).

Take `N#Cc1ccc(CC(=O)c2cccc(C(F)(F)F)c2)cc1`: the “activation” value is 1.97% (inactive). On the same count and under the same terms, then `COc1ccc(C(=O)Nc2ccccc2)cc1[N+](=O)[O-]`, with -7.44% (inactive). On the same count and under the same terms, then `O=C(Cl)c1cc(Cl)cc(Cl)c1`, with -0.331% (inactive).

As to `O=C(Nc1ccc2c(c1)Cc1ccccc1-2)C(F)(F)F`, the “activation” value is 3.91% (inactive). As to `O=c1[nH]nc(-c2ccc([N+](=O)[O-])o2)o1`, the “activation” value was 18.7% (inactive).

Take `COc1ccnc2c1CCCCC2S(=O)c1nc2ccccc2[nH]1` (configuration not stated): the “activation” value was -0.192% [at 42.5 µM] (inactive). The same measure, in the same setting: then `CCOCCn1c(N2CCCN(C)CC2)nc2ccccc21`, with -2.17% [at 42.5 µM] (inactive); and `OCCOc1cccc(OCCO)c1`, with 0.678% (inactive). For the compound `CC1=C(C)C(=O)C(CCCCC#CCCCC#CCO)=C(C)C1=O`, the “activation” value was -12.9% [at 42.5 µM] (inactive). Take `C(/C=C/C=C/Nc1ccccc1)=Nc1ccccc1`: the “activation” value was -0.0368% (inactive).
